# What was measured:
# Details in all cases: concentration: 1 μM, replicates: in singlicate; n = 1
# BIKE = tested on: T1, BIKE
# T1 construct: gene BMP2K
# BLK = tested on: BLK
# BMPR1A = tested on: BMPR1A
# BMPR1B = tested on: BMPR1B
# BMPR2 = tested on: BMPR2
# BMX = tested on: BMX
# BRAF = tested on: BRAF
# BRK = tested on: T2, BRK
# T2 construct: gene PTK6
# BRSK1 = tested on: BRSK1
# BRSK2 = tested on: BRSK2
# 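Note: KINOMEscan kinase panel screen.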
SMILES,%Inh (BIKE) [%],%Inh (BLK) [%],%Inh (BMPR1A) [%],%Inh (BMPR1B) [%],%Inh (BMPR2) [%],%Inh (BMX) [%],%Inh (BRAF) [%],%Inh (BRK) [%],%Inh (BRSK1) [%],%Inh (BRSK2) [%]
CS(=O)(=O)Cc1ccc(Nc2nccc(-c3c(-c4cccc(NC(=O)C5CCCCC5)c4)nn4ncccc34)n2)cc1 [GSK350559],1,0,0,19,24,37,20,2,0,0
CNc1cc(-c2ccc3c(N)n[nH]c3c2)nc(N)n1 [GSK2224810],74,0,16,78,5,15,0,6,2,0
COC(=O)C(NC(=O)NC1CCN(c2ccnc(Nc3ccc(F)cc3)n2)C1)c1ccccc1 (centres unmarked) [GSK1379712],8,0,0,0,17,3,9,2,12,0
COc1cccc(C2=C(Nc3cc(Cl)c(O)c(Cl)c3)C(=O)NC2=O)c1 [SB-390767],21,0,0,0,1,13,0,18,7,0
NS(=O)(=O)c1cccc(N/C=C2\C(=O)Nc3ccc(S(=O)(=O)Cc4c(Cl)cccc4Cl)cc32)c1 [GSK398099],0,0,0,0,8,0,0,2,0,0
COC(=O)C(Cc1ccccc1)NC(=O)NC1CCN(c2ccnc(Nc3ccc(F)cc3)n2)C1 (centres unmarked) [GSK1379714],17,10,0,0,22,29,0,12,0,0
O=C1NC(=O)C(c2ccc(Cl)cc2)=C1Nc1ccc(O)cc1 [SB-340867],4,0,0,0,0,21,0,0,0,0
O=C(Nc1n[nH]c2cc(-c3ccsc3)ccc12)C1CC1 [SB-732932],54,0,27,22,32,15,9,0,59,61
CC[C@@H]1CO[C@H](C(=O)Nc2ccccc2)CN1c1cc(-c2ccc3c(N)n[nH]c3c2)nc(NC)n1 [GSK2376236],15,0,0,0,0,41,0,7,0,1
CNCc1ccc2nc(NC(=O)c3ccc(C(C)(C)C)cc3)cn2c1,15,0,17,14,19,0,18,2,9,0
Cc1ccc(NC(=O)Nc2ccccc2)cc1-c1ccc(C(=O)Nc2ccncc2)cc1 [GSK1398471],20,33,0,0,0,18,32,15,9,2
CNc1nc(-c2ccc3c(N)n[nH]c3c2)cc(N2C[C@@H](C(=O)NC3CCCCC3)OC[C@H]2C)n1 [GSK2375584],24,0,0,0,0,23,0,14,14,19
Cc1ccc(NC(=O)c2ccc(Cl)cc2)cc1-c1ccc(C(=O)Nc2ccncc2)cc1 [GSK1398467],13,1,0,0,0,8,0,0,0,18
COc1ccc(-c2coc3ccc(-c4nnc(C)o4)cc23)cc1,0,3,18,0,0,0,0,0,0,100
COC(=O)c1cccc(NC(=O)NC2CCN(c3ccnc(Nc4ccc(OC)cc4)n3)C2)c1 (centres unmarked) [GSK1379746],6,0,9,0,26,3,7,28,0,0
Cc1ccccc1Cn1ccn2c(=O)cc(N3CCOCC3)nc12 [GSK2269905],16,10,0,0,0,3,0,22,0,98.6
COc1cccc(CNC(=O)NC2CCN(c3ccnc(Nc4ccc(F)cc4)n3)C2)c1 (centres unmarked) [GSK1379723],19,0,0,0,3,7,10,17,0,0

# From publication PMC5540273 (PLoS ONE, 2017)
